Measurements reported in the supplement of paper PMC3616981.
± gives the standard deviation of the averaged measurements.

Compound: CC(C)c1cccc(C(C)C)c1N1C(=O)c2ccc(O)cc2C1=O
Test: BioMAP readout fold decrease vs vehicle (vehicle/treated); higher = stronger decrease of the readout vs vehicle (values <1 mean increase)
Description: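 BioSeek BioMAP human primary cell (co-)culture systems (3C, 4H, LPS, SAg, BE3C, CASM3C, hDFCGF, KF3CT) treated with 5HPP-33 at 1.48, 4.44, 13.3 and 40 µM. Read-outs are protein levels by ELISA, proliferation and SRB total protein. Duplicate rows per assay are averaged as replicates. Tested in ToxCast Phase II for this study; exposure time not stated.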
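Note: Co-cultures of keratinocytes, bronchial epithelial and smooth muscle cells, fibroblasts, HUVECs and PBMCs under stimuli like LPS, TNF-α, IFN-γ, IL-1β, TGF-β or EGF, SRB reflecting cytotoxicity.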

| Target | BioMAP readout fold decrease (1.48 µM) | BioMAP readout fold decrease (4.44 µM) | BioMAP readout fold decrease (13.3 µM) | BioMAP readout fold decrease (40 µM) |
| --- | --- | --- | --- | --- |
| BE3C_tPA | 0.995 ± 0.012 | 0.805 ± 0.042 | 1.1 ± 0.071 | 1.59 ± 0.073 |
| 3C_Proliferation | 1.29 ± 0.074 | 3.56 ± 0.043 | 6.1 ± 0.28 | 7.03 ± 0.41 |
| SAg_CD40 | 1.164 ± 0.003 | 1.39 ± 0.092 | 1.94 ± 0.027 | 5.89 ± 0.36 |
| 4H_uPAR | 1.2 ± 0.045 | 1.3 ± 0.038 | 1.361 ± 0.0024 | 2.33 ± 0.26 |
| hDFCGF_EGFR | 1.0619 ± 0.00028 | 1.02 ± 0.028 | 1.19 ± 0.025 | 1.291 ± 0.0087 |
| SAg_MCP1 | 1.08 ± 0.023 | 0.997 ± 0.021 | 0.892 ± 0.0095 | 4.61 ± 0.68 |
| 3C_IL8 | 0.994 ± 0.019 | 0.925 ± 0.011 | 0.7655 ± 0.0039 | 1.132 ± 0.0075 |
| hDFCGF_IP10 | 1.1 ± 0.1 | 1.073 ± 0.0033 | 1.33 ± 0.037 | 5.47 ± 0.25 |
| BE3C_IL1a | 1.06 ± 0.13 | 1.13 ± 0.015 | 1.19 ± 0.015 | 1.85 ± 0.082 |
| CASM3C_IL8 | 1.02 ± 0.02 | 1.074 ± 0.0085 | 0.938 ± 0.016 | 0.872 ± 0.025 |
